Compounds with a hit are over-represented: about 3.5% of the library has one in this group of screens.
mHTT-CaM PPI inh: disrupts binding of mutant huntingtin to calmodulin; P42858; AlphaScreen His-mHTT/GST-CaM binding, luminescence; inhibition, % at 15 µM; hit rate 3.6% among 190,000; AID 1671202;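 also: 0% = both proteins with DMSO and 100% = one protein alone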
Target sequence (P42858 whole entry, looked up, stated change not applied): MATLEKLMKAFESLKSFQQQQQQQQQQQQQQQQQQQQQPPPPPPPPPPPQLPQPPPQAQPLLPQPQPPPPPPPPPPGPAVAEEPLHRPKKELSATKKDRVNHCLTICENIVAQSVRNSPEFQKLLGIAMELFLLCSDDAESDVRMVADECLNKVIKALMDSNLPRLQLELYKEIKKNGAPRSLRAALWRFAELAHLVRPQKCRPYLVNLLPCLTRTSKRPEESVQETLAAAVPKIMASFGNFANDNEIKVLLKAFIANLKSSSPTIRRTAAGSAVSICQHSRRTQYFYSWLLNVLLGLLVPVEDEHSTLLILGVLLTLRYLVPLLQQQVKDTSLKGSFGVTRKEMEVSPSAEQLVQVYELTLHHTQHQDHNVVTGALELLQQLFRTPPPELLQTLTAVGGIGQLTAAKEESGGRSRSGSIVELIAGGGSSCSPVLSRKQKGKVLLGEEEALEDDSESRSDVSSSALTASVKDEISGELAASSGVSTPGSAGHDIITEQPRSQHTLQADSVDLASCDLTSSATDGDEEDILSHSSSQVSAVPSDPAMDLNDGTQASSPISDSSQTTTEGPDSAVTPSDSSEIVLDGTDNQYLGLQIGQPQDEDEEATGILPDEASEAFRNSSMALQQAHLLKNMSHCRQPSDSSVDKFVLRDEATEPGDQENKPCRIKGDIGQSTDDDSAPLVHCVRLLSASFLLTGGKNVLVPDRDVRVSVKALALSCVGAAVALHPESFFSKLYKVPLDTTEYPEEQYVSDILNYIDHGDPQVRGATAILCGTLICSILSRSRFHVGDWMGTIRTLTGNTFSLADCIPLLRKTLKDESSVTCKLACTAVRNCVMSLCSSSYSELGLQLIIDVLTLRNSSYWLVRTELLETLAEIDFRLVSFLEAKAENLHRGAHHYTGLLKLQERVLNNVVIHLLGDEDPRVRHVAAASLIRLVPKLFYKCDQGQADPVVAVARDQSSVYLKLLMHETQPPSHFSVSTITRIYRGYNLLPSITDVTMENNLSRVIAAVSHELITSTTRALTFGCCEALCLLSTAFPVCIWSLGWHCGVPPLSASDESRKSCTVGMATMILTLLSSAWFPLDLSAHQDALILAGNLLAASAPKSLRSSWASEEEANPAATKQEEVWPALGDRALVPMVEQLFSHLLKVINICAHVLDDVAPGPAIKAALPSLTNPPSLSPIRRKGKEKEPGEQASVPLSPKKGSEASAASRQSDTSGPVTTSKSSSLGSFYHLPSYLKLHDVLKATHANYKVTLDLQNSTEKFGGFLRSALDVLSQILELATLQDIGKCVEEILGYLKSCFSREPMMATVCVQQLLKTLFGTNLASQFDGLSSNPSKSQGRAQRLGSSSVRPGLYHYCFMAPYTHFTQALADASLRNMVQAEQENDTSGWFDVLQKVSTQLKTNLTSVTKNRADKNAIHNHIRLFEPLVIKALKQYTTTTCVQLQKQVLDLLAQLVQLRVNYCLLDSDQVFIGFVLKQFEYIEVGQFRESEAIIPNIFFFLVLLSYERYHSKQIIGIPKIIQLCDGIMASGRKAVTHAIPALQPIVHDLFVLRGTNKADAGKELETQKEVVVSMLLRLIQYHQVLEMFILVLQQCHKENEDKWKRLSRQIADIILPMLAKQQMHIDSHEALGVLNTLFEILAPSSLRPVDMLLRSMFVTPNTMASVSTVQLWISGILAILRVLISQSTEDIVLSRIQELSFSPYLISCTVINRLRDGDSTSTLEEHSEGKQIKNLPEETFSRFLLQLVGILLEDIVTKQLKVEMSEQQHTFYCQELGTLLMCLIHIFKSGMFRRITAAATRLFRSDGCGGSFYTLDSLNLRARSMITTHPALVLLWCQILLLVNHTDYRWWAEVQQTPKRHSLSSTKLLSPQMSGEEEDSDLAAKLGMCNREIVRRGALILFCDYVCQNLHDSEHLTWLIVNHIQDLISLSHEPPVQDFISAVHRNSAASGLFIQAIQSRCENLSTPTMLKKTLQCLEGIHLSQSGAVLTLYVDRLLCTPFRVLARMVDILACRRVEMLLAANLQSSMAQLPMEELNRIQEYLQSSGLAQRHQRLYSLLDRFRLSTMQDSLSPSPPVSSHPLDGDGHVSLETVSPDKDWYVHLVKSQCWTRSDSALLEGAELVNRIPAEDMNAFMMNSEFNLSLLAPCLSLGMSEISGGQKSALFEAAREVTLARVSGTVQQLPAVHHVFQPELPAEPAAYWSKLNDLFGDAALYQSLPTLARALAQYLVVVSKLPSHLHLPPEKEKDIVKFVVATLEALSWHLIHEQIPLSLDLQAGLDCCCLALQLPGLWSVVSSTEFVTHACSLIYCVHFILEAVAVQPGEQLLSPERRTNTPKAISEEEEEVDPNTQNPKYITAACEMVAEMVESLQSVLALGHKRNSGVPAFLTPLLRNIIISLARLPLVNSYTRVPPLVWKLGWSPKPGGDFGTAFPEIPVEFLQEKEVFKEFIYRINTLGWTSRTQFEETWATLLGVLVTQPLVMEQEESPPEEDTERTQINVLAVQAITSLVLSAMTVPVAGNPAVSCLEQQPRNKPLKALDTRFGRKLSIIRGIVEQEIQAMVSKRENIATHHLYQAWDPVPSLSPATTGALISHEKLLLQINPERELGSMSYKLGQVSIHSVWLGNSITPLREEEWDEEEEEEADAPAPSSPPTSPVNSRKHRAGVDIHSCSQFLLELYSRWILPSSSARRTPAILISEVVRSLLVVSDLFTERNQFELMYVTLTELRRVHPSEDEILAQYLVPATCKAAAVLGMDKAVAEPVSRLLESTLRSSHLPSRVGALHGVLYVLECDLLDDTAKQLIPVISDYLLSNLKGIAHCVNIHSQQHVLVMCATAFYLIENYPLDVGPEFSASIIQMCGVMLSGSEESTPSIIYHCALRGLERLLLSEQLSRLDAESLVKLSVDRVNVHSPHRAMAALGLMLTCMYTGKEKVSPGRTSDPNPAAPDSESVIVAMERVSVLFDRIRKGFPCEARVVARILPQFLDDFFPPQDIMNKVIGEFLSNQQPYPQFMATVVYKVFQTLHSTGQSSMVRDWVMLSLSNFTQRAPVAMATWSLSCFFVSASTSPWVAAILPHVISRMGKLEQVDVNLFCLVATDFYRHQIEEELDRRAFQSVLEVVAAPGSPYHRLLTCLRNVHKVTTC
Pf apPOL inh: Pf-apPOL DNA polymerase inhibition. Recombinant Pf-apPOL, molecular beacon fluorescence, 1.5 h. inhibition, % at 10 µM. hit rate 0.25% among 210,000
* hit, by the source's call; i = inactive; nt = no result given; ! = not active in a repeat. Rule as the data show it: active = inhibition above about 50%; inactive = the rest.

SMILES	mHTT-CaM PPI inh	Pf apPOL inh
Cc1ccc(=O)n(Cc2ccc(Cl)c(Cl)c2)n1	nt	-10
COc1cc(C=Nc2ccc(Cl)c(Cl)c2)ccc1O	2	3
O=C(COc1coc(CN2CCN(C(=O)c3ccco3)CC2)cc1=O)NC1CCCCC1	-3	4
O=C(NC1CCCC1)C1CC(=O)N(CCc2c[nH]c3ccc(Cl)cc23)C1 (stereo unspecified)	65*	1
O=C(NCc1ccccc1)c1cncc(-c2ccccc2Cl)c1	-8	-2
CCOC(=O)CCC(=O)NC(C)Cc1ccco1 (stereo unspecified)	-3	-6
Cc1nc2ccccc2c2c1C(=O)N(c1ccc(F)c(F)c1)C2=O	3	2
O=c1c(C=NCCN2CCOCC2)c(C(F)(F)F)[nH]n1-c1nc2ccccc2s1	4	3
COc1ccc(C(C(=O)Nc2ccc3c(c2)OCO3)N(C)C(=O)Cc2c[nH]c3ccccc23)cc1 (stereo unspecified)	75*	-11
O=C(c1cn2c(n1)CSCC2)N1CCC(Cc2ccccc2)CC1	57*	1
COc1ccccc1C1CC(c2cccc(C)c2)=NN1C(=O)CN1CCCCC1 (stereo unspecified)	45	-2
COc1ccc([N+](=O)[O-])cc1NC(=O)Cc1c(C(=O)O)[nH]c2ccccc12	11	-7
CCN(CC)Cc1c(O)ccc2c1OC(=Cc1c[nH]c3ccccc13)C2=O	72*	-31
CC1CCCN(c2cc(NCCCC(=O)O)c3c4c(onc24)-c2ccccc2C3=O)C1 (stereo unspecified)	77*	0
O=c1ccc(-c2ccccc2)nn1CCc1nc(-c2cccc(F)c2)no1	81*	-9
CC(C)NC1CCCc2c1[nH]c1ccc([N+](=O)[O-])cc21 (stereo unspecified)	12	-3
CCOc1ccccc1C(=O)NCCSc1c(C)[nH]c2ccccc12	71*	-6
CCOc1ccc2c(c1)-c1c(sn(-c3ccc(C(C)C)cc3)c1=S)C(C)(C)N2	76*	nt
Cc1ccc(C(NC(=O)c2ccccc2)c2ccc3cccnc3c2O)cc1 (stereo unspecified)	100*	-3
CCc1nnc(NC(=O)c2ccc(C)c(S(=O)(=O)N3CCCC3)c2)s1	-1	-4
Nc1c(-c2ccccc2)no[n+]1[O-]	-7	nt
Nc1c(S(=O)(=O)O)cc(Br)c2c1C(=O)c1ccccc1C2=O	39	0
O=C(c1ccccc1)N1CCC2(CC1)NC(=O)N(Cc1ccccc1Cl)C2=O	9	-3
Cc1cc2c(cc1C)NC(CC(=O)Nc1ccc(N3CCOCC3)cc1)C(=O)N2 (stereo unspecified)	57*!	0
OC(C#CC(O)(c1ccccc1)c1ccccc1)c1cccs1 (stereo unspecified)	-1	-4
SMILES	mHTT-CaM PPI inh	Pf apPOL inh
CC(C)(C)CNC(C#N)=C(C#N)NCc1cccc(Cl)c1	nt	-5
CCOc1cc(OCC)cc(C(=O)Nc2ccccn2)c1	-9	0
Cc1cc(=O)oc2c3c(ccc12)OCN(c1ccc(Cl)cc1)C3	27	2
Cc1ccc(C2CC(c3ccccc3)=Nc3ccccc3S2)cc1 (stereo unspecified)	nt	-7
Cc1ncc(CO)c2cc(C(=O)Nc3ccc(F)cc3F)c(=Nc3ccc(Cl)cc3)oc12	0	1
O=C(CSc1cn(CCNC(=O)c2cccs2)c2ccccc12)Nc1ccc2c(c1)OCO2	11	-2
CCC(=O)N(C)CC(=O)N1N=C(c2cccs2)CC1c1ccccc1 (stereo unspecified)	7	-6
O=C1OC(c2ccccc2)(c2ccccc2)c2ccccc21	nt	1
COc1ccc(CNC(=O)c2cc3c(n2C)CCN(Cc2ccccc2)C3)cc1	38	-2
CCN1CCN(C(=O)c2cnn(-c3ccccc3)c2NC(=O)c2ccccc2C)CC1	-4	-13
c1ccc(C23OC4C5C6CC(C7C6C4C72)C53)cc1 (stereo unspecified)	nt	-4
COc1ccc(NC(=O)N2CCC3(C2)C(=O)Nc2ccccc23)c(OC)c1 (stereo unspecified)	8	-4
O=C(Nc1ccccc1C(=O)Nc1cccnc1)c1ccccc1	-3	51*!
O=C(CCn1c(=O)[nH]c2ccsc2c1=O)NCc1ccc2c(c1)OCO2	-6	-2
CCCC(=O)N1CCc2c(c(COCc3ccc(C)cc3)nn2C)C1	3	-6
O=C(Nc1ccc2oc(-c3ccccc3Cl)nc2c1)c1cncc(Br)c1	-8	-22
CCOCC(=O)N1CCCC(c2ccnc(Nc3ccccc3C)n2)C1 (stereo unspecified)	5	-3
COc1cc(OC)c(/C=N/NC(N)=S)cc1Br	i	nt
CCN1C(=O)Cc2cc(C(=O)NCc3cc(F)cc(F)c3)ccc21	6	-1
CCC(=O)N1CCc2c(c(C(=O)NCc3cccc(C)c3)nn2C)C1	26	30
CS(=O)(=O)c1ccc2nc(NC(=O)c3ccc(Cl)c(Cl)c3)sc2c1	-3	-10
COc1cccc(Nc2nc(-c3ccc(F)cc3)cs2)c1	59*	-1
COc1ccc(NC(=O)N2CCn3cccc3C2Cc2ccccc2)c(OC)c1 (stereo unspecified)	54*	-1
COc1ccccc1NS(=O)(=O)c1cc(C(=O)Nc2ccccc2)ccc1C	14	6
O=c1cc(-c2ccccc2)c2ccc(O)c(CN3CCOCC3)c2o1	-10	2
SMILES	mHTT-CaM PPI inh	Pf apPOL inh
Oc1ccc(N=C/C=C/c2ccc3c(c2)OCO3)cc1-c1nc2ccccc2o1	4	-2
CC(C)(C)NC(=O)NC(=O)c1ccc(Oc2ccc(C(F)(F)F)cc2[N+](=O)[O-])cc1	nt	3
Cc1c(C(=O)NCc2cccs2)oc2ccc(S(=O)(=O)N3CCC(C)CC3)cc12	5	-4
CS(=O)(=O)c1cccc(-c2nnc(NC(=O)C3c4ccccc4Oc4ccccc43)o2)c1	99*	-114
Nc1c(C(=O)N2CCOCC2)sc2nc(-c3ccccc3)cc(-c3ccccc3)c12	52*	-5
O=S(=O)(Nc1ccccn1)c1ccc2[nH]c3c(c2c1)CCCCC3	2	-2
Cc1cc(C)cc(NC(=O)N2CCCC2c2nc(-c3ccccc3)no2)c1 (stereo unspecified)	-6	0
O=C(NC1CC(O)C(CO)C1)c1ccc(Cl)cc1 (stereo unspecified)	-9	-8
COc1cc(/C=C2\C(=O)ON=C2C)cc(Br)c1OCc1ccccc1F	64*	-4
COc1ccc(O)c(C(=O)CC(=O)c2ccccc2C)c1	62*	-10
CCN(CC)c1ccc(Nc2nc(-c3c(C)nc4ccccn34)cs2)cc1	97*	64*
Nc1ccc(-c2nc3ccc(-c4ccc5nc(-c6ccc(N)cc6)[nH]c5c4)cc3[nH]2)cc1	100*	-3
O=C(O)c1cc2c3c(c1)C1C=CCC1C(c1ccccc1F)N3CC1CC=CC21 (stereo unspecified)	70*	-7
C=CCn1c(N=Cc2ccc(N(C)C)cc2)nc2ccccc21	71*	3
COc1ccc(C)cc1NC(=O)c1ccc(C)o1	-2	0
O=[N+]([O-])c1cc(CN2CCCC2)c2cccnc2c1O	100*	0

Screens as filed in PubChem.
